B2AR arrestin = beta2AR (human) beta-arrestin recruitment activity. P07550. beta-arrestin recruitment to beta2AR, cell-based reporter. Potency, µM (titrated, usually from 46.1 µM), for inactives: top-dose activation, most hits filed as activators. 330,000 tested, 0.02% active. AID 492947;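 further: 0% = DMSO controls and full agonism = EC100 isoproterenol or metaproterenol; nearly all actives have a fitted effect of over 65% in size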
Pin1 inh = inhibitors of human Pin1 | Q13526 | Pin1 FP peptide displacement, HiFluor488, 10 min | Potency, µM (highest dose often 115 µM), without a hit: at the highest dose activity, negative = inhibition, usual class: inhibitors | 390,000 tested, 0.009% active; active means well fitted inhibition curve with a large enough effect in the polarisation, with a control signal flat, not every such curve was filed as active; inconclusive means small, poorly fitted or top-dose-only effect, or effect the other way, or a change in a side signal; inactive means no such curve, though single readings can be large or run the other way; the % refers to the polarisation
Target sequence (Q13526 whole entry, looked up): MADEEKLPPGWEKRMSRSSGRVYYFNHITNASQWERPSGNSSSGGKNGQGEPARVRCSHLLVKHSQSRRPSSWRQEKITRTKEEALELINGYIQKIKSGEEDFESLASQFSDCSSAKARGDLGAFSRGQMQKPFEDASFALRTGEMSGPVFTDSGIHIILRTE
FEN1 inh = human FEN1 inhibition | P39748 | Recombinant FEN1 flap cleavage, fluorescence, 15 min | Potency, µM (highest dose often 114 µM), without a hit: top-dose activity change, negative = inhibition, hits mostly inhibitors | 390,000 tested, 0.35% active | AID 588795; further: nearly all actives have a fitted effect of over 65% in size
Target sequence (P39748 whole entry, looked up): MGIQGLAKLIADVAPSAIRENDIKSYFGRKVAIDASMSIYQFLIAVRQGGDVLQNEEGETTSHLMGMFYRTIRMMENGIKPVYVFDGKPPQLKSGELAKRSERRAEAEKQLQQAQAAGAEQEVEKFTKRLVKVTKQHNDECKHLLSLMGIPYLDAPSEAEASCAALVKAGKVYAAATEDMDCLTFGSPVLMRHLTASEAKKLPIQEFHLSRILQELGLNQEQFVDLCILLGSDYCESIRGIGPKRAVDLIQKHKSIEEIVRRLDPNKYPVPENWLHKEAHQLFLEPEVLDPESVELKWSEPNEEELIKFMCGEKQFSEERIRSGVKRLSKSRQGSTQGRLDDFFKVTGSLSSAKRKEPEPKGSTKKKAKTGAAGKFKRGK
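Read-out was taken twice, immediately and after 15 min, following addition of 50 nM substrate to 10 nM FEN1 that had sat with test compound for 15 min at room temperature. Curves came from a four-parameter Hill model.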
Apoferritin bind = binds horse apoferritin like a general anesthetic; P02791; apoferritin/1-aminoanthracene competitive binding, fluorescence; Potency, µM (doses to about 77.5 µM), without a hit: at the highest dose activity change, negative = displacement, usual class: inhibitors; 350,000 tested, 0.074% active; AID 485281; further: nearly all actives have a fitted effect of over 20% in size
Target sequence (P02791 2-175 limits assumed): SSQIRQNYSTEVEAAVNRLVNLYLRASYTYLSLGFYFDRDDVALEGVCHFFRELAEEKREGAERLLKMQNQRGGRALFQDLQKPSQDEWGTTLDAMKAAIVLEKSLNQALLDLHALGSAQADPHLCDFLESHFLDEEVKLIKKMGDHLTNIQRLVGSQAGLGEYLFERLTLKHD
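10 uM apoferritin + 50% sat. 1-AMA, PBS; cpd 10 min RT; Ex380/Em535 endpoint; normalized to free probe vs complex; 4-param Hill fit; propofol titration as pos. ctrl.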
BCR signal inh = blocks chronic active B-cell receptor signaling; AID 493014; 340,000 tested, 0.05% active; Potency, µM (titrated, usually from 46.1 µM), inactives show at the top dose activity change, negative = inhibition, hits mostly inhibitors; ABC-DLBCL IkBa-CBG/CBR reporter, luminescence ratio, 4 h; active means well fitted inhibition curve with a large enough effect in the signal ratio, with a control signal flat, not every such curve was filed as active; inconclusive means small, poorly fitted or top-dose-only effect, or effect the other way, or a change in a side signal; the % refers to the signal ratio;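 further: plate controls were basal doxycycline-induced cells for no effect and cells given 10 µM MG132 for full effect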
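TMD8 human ABC-DLBCL cells with doxycycline-inducible IκBα–green luciferase fusion and unfused red luciferase, in 0.5% FBS medium; compounds up to 46 uM, 4 h at 37C. Green/red luminescence ratio, filter-overlap corrected, fitted to concentration-response curves.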
PGK inhibitor = T. brucei PGK inhibition | PGK/GAPDH coupled, Kinase-Glo luminescence, 60 min | AID 602233 | Potency, µM (titrated, usually from 57.5 µM), for the others: top-dose activity change, negative = inhibition, hits mostly inhibitors | 380,000 tested, 0.043% active; further: nearly all actives have a fitted effect of over 60% in size
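Recombinant glycosomal PGK reaction used 1,3-bisphosphoglycerate generated in-well by GAPDH (100nM final) in 100mM TEA pH 7.6, 5mM MgCl2, 0.01% Tween-20. After 60 minutes at room temperature, ATP was read by Kinase-Glo Plus luminescence end-point.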
* hit, by the source's call; i = inactive; ? = inconclusive; · = no result shown; [ ] = remark or other dose. Hits are enriched below; roughly 0.45% of the tested compounds scored in any of these assays. Unless noted, the call rests on the fitted dose curve; in most records, active means well fitted curve in the direction sought with a large enough effect; inconclusive means small, poorly fitted or top-dose-only effect, or another doubt; inactive means no such curve, though single readings can be large; an effect the other way counts as inactive or inconclusive. Unless noted, on the % scale 0 is the no-effect control and ±100 the full control effect; potency means the concentration at half of the fitted maximal effect.

SMILES	B2AR arrestin	Pin1 inh	FEN1 inh	Apoferritin bind	BCR signal inh	PGK inhibitor
N#C/C(=N/Nc1ccc(OC(F)(F)F)cc1)C(N)=S	-0.4%	2.3%	17.3%	-0.5%	?	1.8%
O=C1c2ccccc2C(=O)N1c1cnc2ccccc2c1	·	-2.3%	·	·	·	·
Nc1cc([N+](=O)[O-])ccc1Nc1ccccc1	-0.3%	20.3%	-16.9%	15.8µM*	0.4%	9.3%
COCCNC(=S)N/N=C(\C)CCc1ccc2c(c1)OCO2	?	-6.3%	0.0%	0.9%	20µM*	-1.4%
O=[S+]([O-])(c1ccc2c(c1)OCCO2)N1CCN([S+](=O)([O-])c2cc(Cl)ccc2F)CC1	·	9.0%	·	·	·	·
COc1ccc(-c2cc(C(F)(F)F)nc(-n3cncn3)n2)cc1	9.6%	2.8%	0.7%	31.6µM*	29.8%	-8.1%
O=C(Nc1cccc(Cl)c1)OCC#CCCl	·	·	·	-6.6%	·	·
Cc1cc(C(C)(C)CC(C)(C)C)ccc1OCCOCC[N+](C)(C)Cc1ccccc1	0.0%	13.0%	?	31.6µM*	?	-6.0%
CS(=O)(=O)Nc1cccc(-c2cc(F)c(S(=O)(=O)N3CCN(S(=O)(=O)c4ccc5c(c4)OCCO5)CC3)cc2F)c1	·	0.7%	·	·	·	·
COC1C(O)COC1/C=C/c1ccccc1 (stereo not given)	·	·	·	-3.6%[15.3 µM]	·	·
CC(C)N1CCN(c2cccc(Nc3nn4c(=O)c5ccccc5nc4s3)c2)CC1	·	0.9%	·	·	·	·
O=C1NC(=S)S/C1=C\c1ccc(SCc2ccccc2)o1	0.3%	?	79.4µM*	-16.4%	?	?
O=C(Nc1nccs1)c1ccc(S(=O)(=O)N2CCOCC2)cc1	-0.6%	-1.8%	79.4µM*	-14.3%	?	-1.9%
O=C1NC(=S)S/C1=C\c1ccc(SCc2ccco2)o1	0.1%	?	?	?	?	14.1µM*
O=c1c(Cl)c(O)c2cccc3c4ccccc4n1c23	3.2%	?	?	47.7%	11.6%	-6.5%
CC[C@H](C)[C@H](NC(=O)[C@@H](NC(=O)CNC(=O)[C@@H](N)CC(C)C)[C@@H](C)O)C(=O)N1CCC[C@H]1C(=O)NCC(=O)O	·	·	·	1.0%	·	·
CN(C)CCNC(=O)c1cccc2nc3c(ccc4ccccc43)nc12	·	-0.3%	12.6µM*	·	·	-0.2%
Cc1cccc(C)c1NC(=O)CSc1nnc(-c2ccco2)c(-c2ccco2)n1	0.0%	?	79.4µM*	?	?	?
Oc1c(CN2CCCCC2)cc(Br)c2cccnc12	5.0%	?	-31.3%	?	?	-8.4%
O=C1CSC(=S)N1/N=C/c1cc(Br)c(O)c(Br)c1	-0.3%	?	22.4µM*	-3.8%	?	?
C(=C\c1ccnc2ccccc12)/c1ccc(N2CCOCC2)cc1	·	·	44.7µM*	·	·	·
C(=C\c1ccnc2ccccc12)/c1ccc(-[n+]2cc[n+](-c3ccc(/C=C/c4ccnc5ccccc45)cc3)cc2)cc1	·	·	0.4%	·	·	·
O=S(=O)(O)c1ccc2c(N=Nc3ccc(S(=O)(=O)O)c4ccccc34)c(O)c(S(=O)(=O)O)cc2c1	·	·	10µM*	·	·	·
CN=c1scc(C)n1/N=C/c1cc(Br)c(O)c(OC)c1	0.1%	-0.6%	2.3%	3.7%	-22.1%	-6.9%
COc1cccc(C2c3c(ncn(-c4ccc(NC(C)=O)cc4)c3=N)Oc3ccc4ccccc4c32)c1 (stereo not given)	·	17.8%	·	·	·	·
SMILES	B2AR arrestin	Pin1 inh	FEN1 inh	Apoferritin bind	BCR signal inh	PGK inhibitor
Cc1ccc(S(=O)(=O)/N=C2/NC(=O)/C(=C\c3cc(Br)cc(Br)c3O)S2)cc1	-0.2%	?	28.2µM*	-5.4%	?	?
Nc1n[nH]c(=S)n1/N=C1/C(=O)Nc2ccccc21	0.0%	?	89.1µM*	?	?	-1.5%
Cc1cccc2c(=O)[nH]c3c(-c4nc(-c5ccc(Cl)cc5)cs4)c(O)cn3c12	·	·	-6.0%	·	·	·
O=C(Nc1ccccc1C(=O)O)c1cccc(NC(=O)c2ccccc2Br)c1	-0.4%	-2.0%	-3.3%	-2.1%	-2.2%	-1.3%
O=C(COC(=O)/C=C/c1ccco1)Nc1ncc(C(F)(F)F)cc1Cl	-0.7%	?	14.2%	-17.7%	8.0%	12.6µM*
CCC(C)Nc1nc(N)c([N+](=O)[O-])c(N2CCCCCC2)n1 (stereo not given)	0.1%	-6.7%	?	-14.6%	1.9%	-2.0%
Cc1nc2ccccc2c(=O)n1/N=C/c1ccccc1O	4.3%	-5.6%	-11.4%	7.5%	-0.1%	-3.1%
O=[N+]([O-])c1ccccc1S(=O)(=O)NCCC1=CCCCC1	0.4%	-3.1%	-17.9%	10µM*	?	-2.9%
CCSC1=N/C(=C\c2ccc(-c3ccccc3[N+](=O)[O-])o2)C(=O)S1	-0.5%	?	-3.2%	-12.2%	13.1%	i
O=c1c2ccccc2oc2ccc(NCCCn3ccnc3)cc12	0.2%	-4.2%	?	-0.7%	14.0%	0.6%
O=C(CNC(=O)c1ccc([N+](=O)[O-])cc1)OC(C(=O)Nc1cc(C(F)(F)F)ccc1Cl)c1ccccc1 (stereo not given)	·	4.4%	·	·	·	·
CCc1ccc(S(=O)(=O)/N=C2\C=CC(=O)c3ccccc32)cc1	0.4%	·	·	-16.3%	-1.0%	·
N#CC1=C2SCN(c3ccccc3)CN2C(=O)CC1c1c(Cl)cccc1Cl (stereo not given)	?	0.2%	79.4µM*	-13.5%	?	-6.4%
Cn1c(=Nc2ccc(N3CCOCC3)cc2)ccc2ccccc21	-1.0%	4.1%	5.7%	-6.1%	-3.8%	5.9%
CC(=O)NC1C(=O)N(CCN2CCOCC2)c2ccc(F)cc21 (stereo not given)	-0.3%	-5.6%	50.1µM*	5.1%	-0.8%	·
Cc1ccc(-c2ccc(=O)n(CC(=O)NCc3ccc(F)cc3)n2)cc1	0.0%	18.4%	6.8%	8.91µM*	-7.0%	-7.3%
Cc1c(C)c(C)c(/C=C/c2ccnc3ccccc23)c(C)c1C	·	·	-15.4%	·	·	·
O=C(CNC(=O)c1ccccc1)OC(C(=O)Nc1ccc2c(c1)OCO2)c1ccccc1 (stereo not given)	·	1.1%	·	·	·	·
O=C1Nc2ccccc2C1=NN1CCCCCC1	·	-0.9%	0.6%	·	·	-6.0%
Cc1cc(N/N=C/c2ccc(N(C)C)cc2)c2ccccc2n1	0.6%	3.5%	-1.0%	?	-1.1%	-6.0%
NC(=S)N=Nc1ccc(NN=C(N)N)cc1	-0.5%	-5.7%	50.1µM*	?	8.8%	-6.8%
Brc1cccc[n+]1CCCCCC[n+]1ccccc1Br	·	·	79.4µM*	·	·	·
COc1ccc(C2Nc3ccccc3C(=O)N2CCCN(C)C)cc1COc1ccc(NC(C)=O)cc1 (stereo not given)	·	1.6%	·	·	·	·
COc1ccc2c(c1)c(/C=N/Nc1nc3ccccc3[nH]1)c(C)n2C	-0.5%	-4.1%	11.7%	-1.4%	15.8µM*	-2.7%
CC(C)(C)c1ccc(-c2nc(SCC(=O)Nc3ccc(Cl)cc3)[nH]c(=O)c2C#N)cc1	·	·	20µM*	?	·	-11.9%
CCc1nnc(N/N=C/c2cccs2)n1N	-0.9%	3.1%	-13.0%	8.5%	?	1.7%
